Reference: PubChem BioAssay
Active and inactive are the calls of the source. Unless noted, the rule behind the calls is not given here.

What was measured:
[1] = compounds binding Alexa647 anti-His antibody – biochemical, small-molecule microarray, 635 nm fluorescence, artefact control for SMM control protein annotation, primary screen (AID 1128); conditions: higher = more signal;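 note: score merges feature fluorescence with signal-to-noise for each printed compound spot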
[2] = test system: Human papillomavirus type 1a E7 protein (residues 1-88); experiment: HPV1a E7 small-molecule binders, primary screen, biochemical, small-molecule microarray, residues 1-88, 635 nm (AID 1129); conditions: small-molecule microarray binding, fluorescence 635 nm; higher = more signal
[3] = molecular target: Focal adhesion kinase 1 (Homo sapiens) (UniProt Q05397); experiment: PTK2 protein binding on printed compound slides – biochemical, small-molecule microarray, 635/667 nm fluorescence, BSA, DTT, primary screen (AID 1130); conditions: 635 nm fluorescence, higher = more signal;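 note: composite of spot emission at 667 nm and signal to noise over triplicate slides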
[4] = test system: Fibrinogen (Alexa647-labelled); experiment: Alexa647-fibrinogen binding to printed small molecules – biochemical, small-molecule microarray, 635/667 nm fluorescence, artefact control for SMM control-protein annotation, profiling panel (AID 1131); conditions: fibrinogen-A647 binding fluorescence, higher = more signal;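 note: z-score merges 667 nm fluorescence with per-spot signal-to-noise over triplicate slides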
[5] = molecular target: Follistatin (Homo sapiens) (UniProt P19883); experiment: FST protein binding to printed compounds – biochemical, small-molecule microarray, 635/667 nm fluorescence, primary screen (AID 1132); conditions: 635 nm fluorescence, higher = more signal
[6] = molecular target: Fibroblast growth factor 2 (Homo sapiens) (UniProt P09038); experiment: basic fibroblast growth factor binding to printed compounds – biochemical, small-molecule microarray, 635/667 nm fluorescence, primary screen (AID 1133); conditions: FGF2, fluorescence 635/667, higher = more signal
[7] = JC-1 mitochondrial potential readout, lung cancer cells – cell-based, A549, JC-1 fluorescence, basal, 24 h, 100 nL, profiling panel (AID 1138); conditions: higher = more signal;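 note: A549 lung adenocarcinoma cells under basal conditions with no added stimulus; test concentration not given here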
Lefty1 = Lefty1 protein binding to printed compounds – biochemical, small-molecule microarray, 635/667 nm fluorescence, primary screen (AID 1139); conditions: fluorescence 635/667, higher = more signal
[8] = test system: wheat germ agglutinin (Triticum aestivum), Alexa647-labelled; experiment: Alexa647-WGA lectin binding to printed small molecules – biochemical, small-molecule microarray, 635/667 nm fluorescence, artefact control for SMM control-protein annotation, profiling panel (AID 1140); conditions: WGA-A647 binding, 635 nm fluorescence, higher = more signal;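 note: score merges 667 nm feature emission with signal to noise over triplicate slides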
[9] = molecular target: Luciferin 4-monooxygenase (Photinus pyralis) (UniProt P08659); experiment: inhibition of purified Photinus pyralis luciferase – biochemical, luminescence, purified enzyme, 2006 set, primary screen (AID 1141); conditions: purified firefly luciferase, SteadyGlo luminescence, 30 min; higher = more signal, called active from +8 up or from −8 down;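 note: cell-free assay with purified firefly luciferase at 100 ng per well in PBS; test concentration not given here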
[10] = test system: Wnt5a (protein binding on small-molecule microarray); experiment: small molecules binding Wnt5a protein – biophysical, small-molecule microarray, 635/667 nm fluorescence, primary screen (AID 1142); conditions: 635 nm fluorescence, higher = more signal;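 note: fluorescence read at 667 nm with signal to noise per printed feature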
[11] = ATP-based viability of Huh7 replicon cells – cell-based, CellTiter-Glo luminescence, basal, 48 h, cytotoxicity control for HCV replication inhibitor project, primary screen (AID 1143); conditions: higher = more signal, called active from +8 up or from −8 down;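 note: Huh7 hepatoma cells carrying a hepatitis C replication reporter with no stimulus; test concentration not given here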
[12] = Pseudomonas biofilm growth suppression – PAO1 strain, BacTiter-Glo luminescence, LB-PBS, primary screen (AID 1144); conditions: P. aeruginosa PAO1 biofilm, 12 h, higher = more signal
[13] = basal CRE-LacZ reporter activity in PC12 – cell-based, unstimulated, primary screen (AID 1145); conditions: no forskolin, luminescence, 4.5 h, higher = more signal, called active from +8 up or from −8 down
[14] = forskolin-driven CRE-LacZ activity in PC12 – cell-based, CRE-LacZ reporter, forskolin-stimulated, primary screen (AID 1146); conditions: luminescence, 4.5 h, higher = more signal, called active from +8 up or from −8 down;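 note: PC12 cells with 6xCRE LacZ reporter stimulated by forskolin 10 µM; beta-galactosidase reporter signal reflecting CREB driven transcription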
[15] = molecular target: Streptavidin (Streptomyces avidinii) (UniProt P22629); experiment: compounds binding control protein streptavidin – biophysical, small-molecule microarray, 635/667 nm fluorescence, artefact control for SMM compound annotation, primary screen (AID 1147); conditions: higher = more signal;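 note: signal reflects streptavidin binding to arrayed compounds as a control protein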
[16] = probe aInhba binding on compound microarray – biochemical, small-molecule microarray, 635/667 nm fluorescence, primary screen (AID 1148); conditions: higher = more signal;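 note: score merges 667nm spot fluorescence with signal-to-noise for antibody binding to printed compounds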
Torsin-1A (Homo sapiens) [17] = molecular target: Torsin-1A (Homo sapiens) (UniProt O14656); experiment: TOR1A wild-type binding on microarray – cell lysate, small-molecule microarray, lysate, 635/667 nm, primary screen (AID 1149); conditions: COS7 hTOR1A-WT lysate, 635 nm fluorescence, higher = more signal
Torsin-1A (Homo sapiens) [18] = molecular target: Torsin-1A (Homo sapiens) (UniProt O14656); experiment: torsin A mutant lysate binding on microarrays – cell lysate, small-molecule microarray, COS7 lysate, 635/667 nm fluorescence, primary screen (AID 1150); conditions: COS7 hTOR1A mutant lysate, 635 nm fluorescence, higher = more signal;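 note: score pools 667 nm emission and signal to noise measuring lysate protein binding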
[19] = test system: Sonic hedgehog protein (Shh); experiment: Sonic hedgehog microarray binding compounds – biochemical, small-molecule microarray, 635/667 nm fluorescence, primary screen (AID 1151); conditions: 635 nm fluorescence, higher = more signal;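 note: Shh protein binding to compounds spotted on small-molecule microarray slides; score combines spot fluorescence intensity with signal-to-noise across triplicate slides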

Torsin-1A (Homo sapiens), sequence (O14656 whole entry, looked up): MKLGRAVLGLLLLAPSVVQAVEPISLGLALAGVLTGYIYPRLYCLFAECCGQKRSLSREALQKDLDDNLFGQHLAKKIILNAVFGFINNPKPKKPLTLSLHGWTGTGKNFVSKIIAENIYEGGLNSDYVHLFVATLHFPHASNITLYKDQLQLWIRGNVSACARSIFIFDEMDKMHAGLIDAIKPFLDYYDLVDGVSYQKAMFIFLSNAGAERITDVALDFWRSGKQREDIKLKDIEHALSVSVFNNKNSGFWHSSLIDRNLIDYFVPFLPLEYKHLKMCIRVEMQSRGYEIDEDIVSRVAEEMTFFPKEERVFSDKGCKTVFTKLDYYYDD
Luciferin 4-monooxygenase (Photinus pyralis), sequence (P08659 whole entry, looked up): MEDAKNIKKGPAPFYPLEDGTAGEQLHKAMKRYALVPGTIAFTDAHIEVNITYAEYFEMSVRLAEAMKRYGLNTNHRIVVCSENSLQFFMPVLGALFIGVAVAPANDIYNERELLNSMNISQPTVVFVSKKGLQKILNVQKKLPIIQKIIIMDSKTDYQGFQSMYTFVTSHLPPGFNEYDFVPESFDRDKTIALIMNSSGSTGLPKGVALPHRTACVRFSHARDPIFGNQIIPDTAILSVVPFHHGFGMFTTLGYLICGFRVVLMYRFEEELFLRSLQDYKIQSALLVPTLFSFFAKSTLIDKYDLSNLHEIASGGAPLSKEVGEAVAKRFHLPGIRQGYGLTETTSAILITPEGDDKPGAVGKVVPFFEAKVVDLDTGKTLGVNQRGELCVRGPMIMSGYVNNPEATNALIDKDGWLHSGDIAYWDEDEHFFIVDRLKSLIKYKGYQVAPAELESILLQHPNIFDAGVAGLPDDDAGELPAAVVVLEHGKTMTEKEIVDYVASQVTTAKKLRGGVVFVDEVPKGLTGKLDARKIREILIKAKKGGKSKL
Focal adhesion kinase 1 (Homo sapiens), sequence (Q05397 whole entry, looked up): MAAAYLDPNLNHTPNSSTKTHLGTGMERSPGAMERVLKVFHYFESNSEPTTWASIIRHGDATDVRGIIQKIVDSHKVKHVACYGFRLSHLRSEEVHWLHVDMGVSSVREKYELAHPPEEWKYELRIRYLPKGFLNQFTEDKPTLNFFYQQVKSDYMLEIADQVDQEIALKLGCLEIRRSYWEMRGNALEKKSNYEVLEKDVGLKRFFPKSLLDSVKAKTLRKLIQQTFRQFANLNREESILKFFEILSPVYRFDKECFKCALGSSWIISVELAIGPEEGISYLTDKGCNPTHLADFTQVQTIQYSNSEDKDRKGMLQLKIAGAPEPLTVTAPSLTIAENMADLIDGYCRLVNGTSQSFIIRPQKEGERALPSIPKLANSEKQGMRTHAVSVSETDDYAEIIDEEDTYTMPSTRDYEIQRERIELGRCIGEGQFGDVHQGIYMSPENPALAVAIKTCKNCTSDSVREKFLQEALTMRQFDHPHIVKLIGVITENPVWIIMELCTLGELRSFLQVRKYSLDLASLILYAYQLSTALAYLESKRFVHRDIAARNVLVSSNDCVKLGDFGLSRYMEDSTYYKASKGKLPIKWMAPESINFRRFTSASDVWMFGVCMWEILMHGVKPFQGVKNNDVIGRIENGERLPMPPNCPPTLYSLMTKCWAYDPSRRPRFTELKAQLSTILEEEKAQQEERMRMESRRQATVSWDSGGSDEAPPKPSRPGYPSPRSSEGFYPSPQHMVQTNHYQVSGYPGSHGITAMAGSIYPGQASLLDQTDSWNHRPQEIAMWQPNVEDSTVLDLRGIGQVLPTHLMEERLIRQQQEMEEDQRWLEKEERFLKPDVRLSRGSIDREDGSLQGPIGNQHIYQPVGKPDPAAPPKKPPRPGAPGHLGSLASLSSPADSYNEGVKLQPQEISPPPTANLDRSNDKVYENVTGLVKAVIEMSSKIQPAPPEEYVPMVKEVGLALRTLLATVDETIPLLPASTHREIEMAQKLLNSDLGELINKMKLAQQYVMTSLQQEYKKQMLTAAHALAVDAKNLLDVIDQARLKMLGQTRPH
Fibroblast growth factor 2 (Homo sapiens), sequence (P09038 whole entry, looked up): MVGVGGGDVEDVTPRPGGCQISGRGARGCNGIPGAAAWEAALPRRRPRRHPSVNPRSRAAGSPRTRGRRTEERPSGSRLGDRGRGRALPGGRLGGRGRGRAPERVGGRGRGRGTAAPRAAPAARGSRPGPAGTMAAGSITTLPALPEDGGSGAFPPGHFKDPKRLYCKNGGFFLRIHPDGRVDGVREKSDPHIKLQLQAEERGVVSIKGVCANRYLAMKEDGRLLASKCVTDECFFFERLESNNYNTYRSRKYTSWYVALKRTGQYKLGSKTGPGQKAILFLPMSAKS
Follistatin (Homo sapiens), sequence (P19883 whole entry, looked up): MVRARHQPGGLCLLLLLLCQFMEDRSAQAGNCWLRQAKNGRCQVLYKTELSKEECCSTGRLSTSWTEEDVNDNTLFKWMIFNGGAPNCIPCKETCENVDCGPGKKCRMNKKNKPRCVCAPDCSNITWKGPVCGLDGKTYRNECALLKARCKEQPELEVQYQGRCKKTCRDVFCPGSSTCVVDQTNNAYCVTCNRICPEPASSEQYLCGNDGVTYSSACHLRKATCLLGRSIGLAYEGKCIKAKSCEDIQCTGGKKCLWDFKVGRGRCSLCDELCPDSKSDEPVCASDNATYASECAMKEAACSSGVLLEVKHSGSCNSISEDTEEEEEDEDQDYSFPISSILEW
Streptavidin (Streptomyces avidinii), sequence (P22629 whole entry, looked up): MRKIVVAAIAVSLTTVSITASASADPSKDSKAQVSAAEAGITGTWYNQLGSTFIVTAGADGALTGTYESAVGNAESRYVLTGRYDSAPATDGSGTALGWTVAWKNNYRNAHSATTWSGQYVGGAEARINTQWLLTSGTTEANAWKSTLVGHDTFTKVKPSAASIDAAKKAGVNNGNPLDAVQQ

Compound	composite z-score [1]	composite z-score [2]	composite z-score [3]	composite z-score [4]	composite z-score [5]	composite z-score [6]	z-score [7]	composite z-score (Lefty1)	composite z-score [8]	z-score [9]	composite z-score [10]	z-score [11]	z-score [12]	z-score [13]	z-score [14]	composite z-score [15]	composite z-score [16]	composite z-score (Torsin-1A (Homo sapiens) [17])	composite z-score (Torsin-1A (Homo sapiens) [18])	composite z-score [19]
[N-]=[N+]=NCc1ccccc1C[C@@]1(C(N)=O)N=C(c2ccc(OCCCO)cc2)O[C@@H]1c1ccccc1	2.4	1.03	0.572	0.67	0.367	-0.457	0.078	-0.642	1.3	-0.857 (inactive)	-0.182	-3.28 (inactive)	0.103 (inactive)	0.498 (inactive)	-0.0576 (inactive)	0.559	0.144	0.754	1.22	-0.671
C=C(COC)C(=O)CC[C@@H](OC(C)=O)c1cccc(OCCO)c1	0.0219	-1.04	-0.653	0.567	1.09	1.48	0.655	0.146	0.0226	-1.76 (inactive)	-0.124	-0.3 (inactive)	0.423 (inactive)	3.3 (inactive)	2.95 (inactive)	-1.07	-0.128	0.672	-0.708	0.358
COc1ccc(C(=O)Nc2ccc(CN3C(=O)[C@]4(O[C@H](CC(=O)N5Cc6ccccc6C[C@H]5CO)[C@@H]([Si](C)(C)c5ccc(OC)cc5)[C@@H]4C)c4ccccc43)cc2)cc1	1.46	1.16	0.353	0.547	1.1	1.35	-0.615	1.08	0.75	-0.379 (inactive)	0.307	-3.81 (inactive)	0.556 (inactive)	-0.011 (inactive)	-0.6 (inactive)	0.134	-0.132	0.851	0.93	2.04
O[C@@H](Cc1ccccc1)[C@@H](/C=C/C1CC1)N(CC#Cc1ccccc1)Cc1ccccc1Br	0.167	-0.33	0.284	-0.651	-1.12	-1.71	0.163	-0.512	-1.11	-0.375 (inactive)	-1.03	-1.72 (inactive)	0.357 (inactive)	2.41 (inactive)	0.21 (inactive)	-0.5	-0.183	-0.802	-0.744	-1.5
CN(C)c1ccc(C(O)C2C=CC3C(=O)NC(=O)C3N2Nc2ccccn2)cc1 (stereo not given)	0.909	0.683	0.304	0.309	1.32	0.417	0.229	0.783	0.423	-0.866 (inactive)	0.0094	1 (inactive)	0.161 (inactive)	-1.49 (inactive)	0.337 (inactive)	0.0863	-0.152	1.05	0.927	0.862
O=C(c1ccccc1)N1C(=O)[C@]2(Cc3ccccc31)N=C(c1ccc(OCCCO)cc1)O[C@@H]2c1ccccc1	1.87	1.23	0.677	0.965	1.24	0.944	-2.12	0.764	0.305	-1.33 (inactive)	1.09	-5.16 (inactive)	-0.378 (inactive)	2.67 (inactive)	2.1 (inactive)	0.431	-0.0361	0.357	0.562	2.09
C=CCOC(=O)[C@@H]1[C@H]2C(=O)O[C@H](c3ccccc3)[C@H](c3ccccc3)N2[C@H](c2ccc(OCCOC(=O)[C@@H]3C[C@@H]4C(=O)N[C@@H](CCCC[N+](C)(C)C)C(=O)N4[C@@H]3c3ccc(O)cc3)cc2)[C@@]12C(=O)Nc1ccc(I)cc12	2.68	1.15	0.67	0.412	1.12	1.24	-1.76	1.08	0.216	-2.38 (inactive)	0.865	-0.731 (inactive)	-1.37 (inactive)	-1.35 (inactive)	0.206 (inactive)	-0.111	0.0665	1.22	0.781	1.83
Cc1ccc(S[C@]2(C(=O)NCc3ccccc3)CC(=O)N(C3CCCCC3)[C@@H]2c2ccc(CO)cc2I)cc1	0.731	0.872	0.25	0.773	0.382	0.904	1.3	-0.0294	0.68	-0.421 (inactive)	0.301	-4.53 (inactive)	-0.183 (inactive)	0.389 (inactive)	1.01 (inactive)	1.5	-0.0221	0.0358	0.944	0.259
Cc1ccc(S[C@]2(C(=O)NCC(F)(F)F)CC(=O)N(Cc3cc(C(F)(F)F)cc(C(F)(F)F)c3)[C@@H]2c2ccc(CO)cc2I)cc1	0.214	-0.698	-0.301	-0.994	-0.887	-0.91	-1.01	-0.708	-0.314	1.5 (inactive)	-0.676	-3.02 (inactive)	-1.29 (inactive)	-0.529 (inactive)	0.423 (inactive)	-0.978	-0.153	-0.877	-0.902	-0.58
